# “And” between values parts separate entries of the source, which are not always exact repeats. Equal entries are not always repeated. Inconclusive results are not listed. A call without a number means that no potency is given here. More than one record can exist for a structure, and the calls need not agree. The source made the active and inactive calls. Unless noted, calls follow the shape of the full dose curve.
# Legend:
# [1] = Nuclear factor erythroid 2-related factor 2/antioxidant responsive element (Nrf2/ARE) small molecule agonists: qHTS cell viability counter screen in human keratinocytes (AID 1919968; active = well fitted curve in the direction sought with a large enough effect in the repeat runs; an effect the other way counts as inactive or inconclusive; also: nearly all actives have a fitted effect of over 55% in size)
# Outline: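 Cells of the KeratinoSens line were plated at 1,500 per well and left for 5 h before compound transfer from DMSO stocks. After a 23 h incubation (37 C, 5% CO2), CellTiter-Fluor was added. Signal was taken as fluorescence intensity 1 h later.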
# [2] = Nuclear factor erythroid 2-related factor 2/antioxidant responsive element (Nrf2/ARE) small molecule agonists: luciferase reporter gene qHTS assay in human keratinocytes (AID 1919969); also: nearly all actives have a fitted effect of over 35% in size; also: potency is read from the fitted curve at half-maximal effect
# [3] = biological target: Gonadotropin-releasing hormone receptor (Homo sapiens) (UniProt P30968); assay: Human gonadotropin-releasing hormone receptor (GnRHR) small molecule agonists, calcium flux assay in GnRHR-HEK293 cells (AID 1920063); also: nearly all actives have a fitted effect of over 35% in size
# Outline: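 Compounds dissolved in DMSO are pin-transferred onto dye-loaded GnRHR-HEK293 cells, which were seeded 18 h before at 37 C/5% CO2. Calcium signal is read as fluorescence intensity at 1 s intervals for 3 min.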
# [4] = biological target: KiSS-1 receptor (Homo sapiens) (UniProt Q969F8); assay: Human kisspeptin (KISS1R) small molecule agonists, calcium flux assay in KISS1R-HEK293 cells (AID 1920064; active = well fitted curve in the direction sought with a large enough effect in the repeat runs; an effect the other way counts as inactive or inconclusive)
# Outline: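 Cell line: HEK293, stable human KISS1R. Dye loading 1 h at 37 C after 18 h culture. Read: kinetic fluorescence, 480/540 nm, 3 min at 1 s intervals.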
# [5] = G protein-coupled receptor (GPCR) small molecule agonists, calcium flux assay: HEK293 wild type cell line counter screen (AID 1920065)
# Outline: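 Tox21 10K compounds, 15 concentrations each in triplicate, pin-transferred in DMSO onto dye-loaded cells; kinetic read at 480/540 nm for 3 min, 1 s intervals.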
# [6] = p53 small molecule agonists, cell-based qHTS assay with human liver microsomes (AID 1963577)
# Outline: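 Fluorescence of the beta-lactamase reporter in p53RE-bla cells, detected with LiveBLAzer substrate (2 h, room temperature, dark), served as the read-out after 16 h compound exposure at 37 C with human liver microsomes and NADPH, each 0.5 mg/mL final.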
# [7] = p53 small molecule agonists, cell-based qHTS assay with rat liver microsomes (AID 1963578); also: potency is read from the fitted curve at half-maximal effect
# Outline: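 Cells carrying a p53 response element–beta-lactamase reporter were plated and rested 5 h, then dosed with compound in DMSO plus rat liver microsomes and NADPH, each at 0.5 mg/mL final. After 16 h at 37 C, LiveBLAzer substrate was added for 2 h.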
# [8] = p53 small molecule agonists, cell-based qHTS assay with human liver microsomes: qHTS cell viability counter screen (AID 1963579); also: nearly all actives have a fitted effect of over 45% in size
# Outline: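 Cytotoxicity counter screen: p53RE-bla, 4,000 cells/well; 5 h settle, 37 C/5% CO2; cpd + HLM 0.5 mg/mL + NADPH 0.5 mg/mL (final); 16 h, 37 C; CellTiter-Glo, 30 min RT, luminescence.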
# [9] = p53 small molecule agonists, cell-based qHTS assay with rat liver microsomes: qHTS cell viability counter screen (AID 1963580); also: nearly all actives have a fitted effect of over 45% in size
# Outline: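 Luminescent ATP readout (CellTiter-Glo, 30 min at room temperature) reports viability of p53RE-bla HCT-116 cells after 16 h at 37 C with test compounds under metabolic activation by rat liver microsomes and NADPH at 0.5 mg/mL final each.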
# [10] = p53 small molecule agonists, cell-based qHTS assay: qHTS cell viability counter screen (AID 1963581); also: nearly all actives have a fitted effect of over 45% in size
# Outline: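 ATP content measured by luminescence in HCT-116 p53RE-bla cells treated 16 h at 37 C, same wells as the reporter screen.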
# [11] = p53 small molecule agonists, cell-based qHTS assay (AID 1963582; active = well fitted activation curve with a large enough effect in the signal ratio in the repeat runs, not every such curve was filed as active; the % refers to the signal ratio)
# Outline: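 16 h compound exposure (37 C) of p53 response element–bla cells, preceded by 5 h recovery at 37 C/5% CO2; read-out via LiveBLAzer B/G FRET substrate, 2 h RT, fluorescence intensity.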
# [12] = biological target: 5-hydroxytryptamine receptor 2A (Homo sapiens) (UniProt P28223); assay: 5-hydroxytryptamine receptor 2A (HTR2A) small molecule antagonists, cell-based qHTS assay (AID 1963586); also: nearly all actives have a fitted effect of over 45% in size
# Outline: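 CHO cells stably expressing human HTR2A were plated for 18 h at 37 C, then loaded with calcium dye for 1 h. Compounds were preincubated 5 min at room temperature before DOI (4 nM solution) was added. Kinetic fluorescence was read for 3 min.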
# [13] = biological target: 5-hydroxytryptamine receptor 2A (Homo sapiens) (UniProt P28223); assay: 5-hydroxytryptamine receptor 2A (HTR2A) small molecule agonists, cell-based qHTS assay (AID 1963587); also: nearly all actives have a fitted effect of over 30% in size
# Outline: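 HTR2A-CHO cells, plated 18 h at 37 C/5% CO2, dye-loaded 1 h at 37 C; compounds in DMSO added by pin tool (agonist mode). Intracellular calcium flux read as kinetic fluorescence on FDSS over 2 min at 1 s intervals.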
# [14] = biological target: Muscarinic acetylcholine receptor M1 (Homo sapiens) (UniProt P11229); assay: Cholinergic receptor muscarinic 1 (CHRM1) small molecule antagonists, cell-based qHTS assay (AID 1963588); also: nearly all actives have a fitted effect of over 40% in size; also: potency is read from the fitted curve at half-maximal effect
# Outline: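 Compounds were tested at 15 concentrations in three independent runs. Dye-loaded CHRM1-CHO cells were exposed 5 min at room temperature before stimulation by acetylcholine added at 50nM. Intracellular calcium was read kinetically on FDSS for 3 min.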
# [15] = biological target: Muscarinic acetylcholine receptor M1 (Homo sapiens) (UniProt P11229); assay: Cholinergic receptor muscarinic 1 (CHRM1) small molecule agonists, cell-based qHTS assay (AID 1963589); also: nearly all actives have a fitted effect of over 35% in size
# Outline: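 Homogeneous fluorescence calcium flux, agonist mode. Human M1-expressing CHO cells; compound dosed at 15 concentrations, three independent runs; signal sampled every 1 sec.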
# [16] = cAMP Responsive Elements (CRE) small molecule agonists, cell-based qHTS assay (AID 1963590)
# Outline: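 HEK 293T cells stably bearing CRE-bla were plated at 2,000 cells per well and rested 18 h. Compounds, positive controls or DMSO were added for 3 h at 37 C. LiveBLAzer B/G substrate was then loaded for 2 h at room temperature.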
# [17] = cAMP Responsive Elements (CRE) small molecule antagonists, cell-based qHTS assay (AID 1963591; active = well fitted inhibition curve with a large enough effect in the signal ratio in the repeat runs, not every such curve was filed as active; the % refers to the signal ratio)
# Outline: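 First, CRE-bla HEK293T cells settled 18 h at 37 C. Next, compound and 0.25 uM final NKH477 were applied for 3 h. Last, LiveBLAzer B/G substrate was loaded for 2 h at room temperature.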
# [18] = biological target: Beta-2 adrenergic receptor (Homo sapiens) (UniProt P07550); assay: Adrenergic beta2 receptor (ADRB2) small molecule antagonists, cell-based qHTS assay (AID 1963592); also: series mostly up to about 92 µM; nearly all actives have a fitted effect of over 50% in size
# Outline: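 Assay format: CHO-ADRB2 cells, 18-20hr seeding at 37C/5% CO2, then compound plus 1nM isoproterenol agonist mix for 0.5hr RT. Homogeneous time-resolved fluorescence cAMP detection after 1hr, expressed as 665/615 nm ratio.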
# [19] = biological target: D(2) dopamine receptor (Homo sapiens) (UniProt P14416); assay: Dopamine D2 receptor (DRD2) small molecule agonists, cell-based qHTS assay (AID 1963594); also: nearly all actives have a fitted effect of over 35% in size
# Outline: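 HEK293 cells stably expressing DRD2 were cultured 24 h at 37 C, then given Ro20-1724 (0.1 mM final) and compounds for 10 min at room temperature. NKH477 (200nM) was then added for 30 min. cAMP was read by HTRF.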
# [20] = biological target: D(2) dopamine receptor (Homo sapiens) (UniProt P14416); assay: Dopamine D2 receptor (DRD2) small molecule antagonists, cell-based qHTS assay (AID 1963595; active = well fitted inhibition curve with a large enough effect in the signal ratio in the repeat runs, with a control signal flat; the % refers to the signal ratio)
# Outline: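 HEK293 cells stably expressing DRD2 were preincubated with 0.1 mM Ro20-1724, then with compound for 10 min at room temperature. Cells were stimulated with 200 nM NKH477 plus 12 nM quinpirole for 30 min, and cAMP was read by HTRF.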
# Chain of KiSS-1 receptor (Homo sapiens) (Q969F8 whole entry, looked up): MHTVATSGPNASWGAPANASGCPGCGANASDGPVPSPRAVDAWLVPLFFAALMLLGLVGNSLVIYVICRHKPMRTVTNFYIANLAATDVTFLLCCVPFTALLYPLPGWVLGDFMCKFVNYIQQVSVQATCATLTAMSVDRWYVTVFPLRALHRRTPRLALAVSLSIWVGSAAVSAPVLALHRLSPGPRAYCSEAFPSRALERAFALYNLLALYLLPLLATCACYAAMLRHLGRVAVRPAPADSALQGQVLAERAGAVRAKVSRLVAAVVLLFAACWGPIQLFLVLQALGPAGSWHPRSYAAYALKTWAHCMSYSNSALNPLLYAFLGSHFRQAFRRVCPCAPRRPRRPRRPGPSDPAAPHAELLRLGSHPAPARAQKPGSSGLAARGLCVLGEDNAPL
# Chain of Muscarinic acetylcholine receptor M1 (Homo sapiens) (P11229 whole entry, looked up): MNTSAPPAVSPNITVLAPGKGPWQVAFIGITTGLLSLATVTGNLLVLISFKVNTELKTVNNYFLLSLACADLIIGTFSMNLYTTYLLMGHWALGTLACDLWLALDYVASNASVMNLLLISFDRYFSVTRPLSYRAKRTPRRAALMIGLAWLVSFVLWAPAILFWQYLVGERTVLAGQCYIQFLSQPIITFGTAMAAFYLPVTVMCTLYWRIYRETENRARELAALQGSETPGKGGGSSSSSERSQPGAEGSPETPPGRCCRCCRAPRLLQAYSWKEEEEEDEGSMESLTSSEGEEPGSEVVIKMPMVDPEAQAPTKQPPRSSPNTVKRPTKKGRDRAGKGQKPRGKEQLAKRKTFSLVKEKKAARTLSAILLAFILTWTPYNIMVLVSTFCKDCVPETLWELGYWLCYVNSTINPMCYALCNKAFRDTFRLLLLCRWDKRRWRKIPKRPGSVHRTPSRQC
# Chain of Beta-2 adrenergic receptor (Homo sapiens) (P07550 whole entry, looked up): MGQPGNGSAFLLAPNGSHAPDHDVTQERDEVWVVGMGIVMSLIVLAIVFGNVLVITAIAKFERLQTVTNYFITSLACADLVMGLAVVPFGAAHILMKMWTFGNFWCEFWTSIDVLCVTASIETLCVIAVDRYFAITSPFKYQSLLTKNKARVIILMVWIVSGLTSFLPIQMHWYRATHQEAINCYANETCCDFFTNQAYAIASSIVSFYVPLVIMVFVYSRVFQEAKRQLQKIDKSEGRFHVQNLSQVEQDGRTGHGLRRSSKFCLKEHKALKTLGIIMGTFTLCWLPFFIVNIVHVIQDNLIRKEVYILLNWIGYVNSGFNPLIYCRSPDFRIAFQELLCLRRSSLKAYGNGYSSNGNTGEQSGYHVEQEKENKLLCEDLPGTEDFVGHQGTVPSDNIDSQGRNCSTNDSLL
# Chain of 5-hydroxytryptamine receptor 2A (Homo sapiens) (P28223 whole entry, looked up): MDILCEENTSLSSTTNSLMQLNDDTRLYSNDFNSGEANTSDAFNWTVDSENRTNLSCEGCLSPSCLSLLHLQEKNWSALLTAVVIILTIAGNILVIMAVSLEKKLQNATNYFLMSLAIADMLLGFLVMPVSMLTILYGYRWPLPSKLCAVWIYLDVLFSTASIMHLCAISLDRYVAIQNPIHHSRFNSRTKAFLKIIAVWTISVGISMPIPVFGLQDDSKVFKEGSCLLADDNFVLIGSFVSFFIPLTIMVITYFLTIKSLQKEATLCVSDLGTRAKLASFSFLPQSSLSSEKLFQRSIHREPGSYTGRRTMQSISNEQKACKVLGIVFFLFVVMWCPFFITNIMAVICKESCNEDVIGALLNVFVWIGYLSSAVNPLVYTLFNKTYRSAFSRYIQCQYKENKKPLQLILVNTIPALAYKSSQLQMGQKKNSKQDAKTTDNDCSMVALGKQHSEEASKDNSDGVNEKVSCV
# Chain of D(2) dopamine receptor (Homo sapiens) (P14416 whole entry, looked up): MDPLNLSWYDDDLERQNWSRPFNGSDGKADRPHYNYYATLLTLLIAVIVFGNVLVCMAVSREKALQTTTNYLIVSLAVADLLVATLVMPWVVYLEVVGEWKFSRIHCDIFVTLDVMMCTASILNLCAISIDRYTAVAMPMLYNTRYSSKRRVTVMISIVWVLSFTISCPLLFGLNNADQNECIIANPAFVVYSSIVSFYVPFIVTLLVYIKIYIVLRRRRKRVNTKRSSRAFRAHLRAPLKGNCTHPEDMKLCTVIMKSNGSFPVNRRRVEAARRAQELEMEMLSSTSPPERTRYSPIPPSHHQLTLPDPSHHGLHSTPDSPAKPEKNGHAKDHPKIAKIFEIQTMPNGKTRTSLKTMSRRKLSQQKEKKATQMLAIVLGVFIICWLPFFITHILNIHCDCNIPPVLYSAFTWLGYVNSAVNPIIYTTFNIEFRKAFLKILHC
# Chain of Gonadotropin-releasing hormone receptor (Homo sapiens) (P30968 whole entry, looked up): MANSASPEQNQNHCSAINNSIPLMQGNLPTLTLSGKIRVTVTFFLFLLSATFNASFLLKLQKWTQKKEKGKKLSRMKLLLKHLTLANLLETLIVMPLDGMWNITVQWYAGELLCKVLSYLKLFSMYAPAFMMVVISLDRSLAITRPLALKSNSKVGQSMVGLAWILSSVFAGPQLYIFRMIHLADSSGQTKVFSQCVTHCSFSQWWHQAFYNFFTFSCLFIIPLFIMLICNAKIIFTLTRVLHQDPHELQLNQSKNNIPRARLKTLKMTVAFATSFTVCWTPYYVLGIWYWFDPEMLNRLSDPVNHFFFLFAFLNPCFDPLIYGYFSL
SMILES,Potency [1],Potency [2],Potency [3],Potency [4],Potency [5],Potency [6],Potency [7],Potency [8],Potency [9],Potency [10],Potency [11],Potency [12],Potency [13],Potency [14],Potency [15],Potency [16],Potency [17],Potency [18],Potency [19],Potency [20]
COC(=O)c1ccccc1CS(=O)(=O)NC(=O)Nc1nc(OC)cc(OC)n1,inactive,inactive,inactive,inactive,inactive,inactive,inactive,inactive,inactive,inactive,inactive,inactive,inactive,inactive,inactive,inactive,inactive,inactive,inactive,inactive
NC(=O)c1cc([N+](=O)[O-])cc([N+](=O)[O-])c1,inactive,inactive,inactive,inactive,inactive,inactive,inactive,inactive,inactive,inactive,inactive,inactive,inactive,460 nM (active),inactive,inactive,inactive,inactive,inactive,inactive
COC(C)(C)CCCC(C)C/C=C/C(C)=C/C(=O)OC(C)C (stereo unspecified),inactive,47.8 µM (active),inactive,inactive,inactive,inactive,inactive,inactive,inactive,inactive,inactive,inactive,inactive,3.3 nM (active) and inactive,inactive,inactive,inactive,inactive,inactive,inactive
O=c1[nH]c2ccccc2c(=O)o1,inactive,inactive,inactive,inactive,inactive,inactive,inactive,inactive,inactive,inactive,inactive,inactive,inactive,inactive,inactive,inactive,inactive,inactive,inactive,inactive
CCCCCCCCCCCOC(=O)c1ccccc1C(=O)OCCCCCCCCCCC,inactive,inactive,inactive,inactive,inactive,inactive,inactive,inactive,inactive,inactive,inactive,inactive,inactive,inactive,inactive,inactive,inactive,inactive,inactive,inactive
COc1ccc2c3c1O[C@H]1[C@@H](O)C=C[C@H]4[C@@H](C2)N(C)CC[C@@]341,inactive,23.9 µM (active) and inactive,inactive,inactive,inactive,inactive,inactive,inactive,inactive,inactive,inactive,inactive,inactive,inactive,inactive,inactive,inactive,inactive,inactive,inactive
Clc1ccc(C(Cl)(Cl)Cl)cc1,inactive,inactive,inactive,inactive,inactive,inactive,inactive,inactive,inactive,inactive,inactive,inactive,inactive,inactive,inactive,inactive,inactive,inactive,inactive,inactive
CCC1(CC)C(=O)C=CNC1=O,inactive,inactive,inactive,inactive,inactive,inactive,inactive,inactive,inactive,inactive,inactive,inactive,inactive,inactive,inactive,inactive,inactive,inactive,inactive,inactive
CCCCC1C(=O)NC(=O)N(C2CCCCC2)C1=O (stereo unspecified),inactive,inactive,inactive,inactive,inactive,inactive,inactive,inactive,inactive,inactive,inactive,inactive,inactive,inactive,inactive,inactive,inactive,inactive,inactive,inactive
O=[N+]([O-])c1cc(Cl)ccc1Cl,inactive,inactive,inactive,inactive,inactive,inactive,inactive,inactive,inactive,inactive,inactive,inactive,inactive,inactive,inactive,inactive,inactive,inactive,inactive,inactive
CNC,inactive,inactive,inactive,inactive,inactive,inactive,inactive,inactive,inactive,inactive,inactive,inactive,inactive,3.34 µM (active) and inactive,inactive,inactive,inactive,inactive,inactive,inactive
C1CCC(NC2CCCCC2)CC1,inactive,inactive,inactive,inactive,inactive,inactive,inactive,inactive,inactive,inactive,inactive,inactive,inactive,inactive,inactive,inactive,inactive,inactive,inactive,inactive
O=C(O)C(Br)Br,inactive,inactive,inactive,inactive,inactive,inactive,inactive,inactive,inactive,inactive,inactive,inactive,inactive,inactive,inactive,inactive,inactive,inactive,inactive,inactive
ClCC1CO1 (stereo unspecified),inactive,inactive,inactive,inactive,inactive,inactive,inactive,inactive,inactive,inactive,inactive,inactive,inactive,inactive,inactive,inactive,inactive,inactive,inactive,inactive
CCSC(=O)N1CCCCCC1,inactive,37.5 µM (active) and inactive,inactive,inactive,inactive,inactive,4.99 µM (active) and 2.57 µM (active),inactive,inactive,inactive,inactive,inactive,inactive,inactive,inactive,inactive,inactive,inactive,inactive,inactive
CCN(CC)C1CCCCC1,inactive,inactive,inactive,inactive,inactive,inactive,inactive,inactive,inactive,inactive,inactive,inactive,inactive,inactive,inactive,inactive,inactive,inactive,inactive,inactive
c1ccc2c(c1)Oc1ccccc1O2,inactive,inactive,inactive,inactive,inactive,inactive,inactive,inactive,inactive,inactive,inactive,inactive,inactive,inactive,inactive,inactive,inactive,inactive,inactive,inactive
CCOC(=O)c1ccccc1C(=O)OCC,inactive,inactive,inactive,inactive,inactive,inactive,inactive,inactive,inactive,inactive,inactive,inactive,inactive,inactive,inactive,inactive,inactive,inactive,inactive,inactive
c1ccc(NNc2ccccc2)cc1,inactive,55 µM (active),inactive,inactive,inactive,inactive,inactive,inactive,inactive,inactive,inactive,inactive,inactive,inactive,inactive,inactive,inactive,inactive,inactive,inactive
O=S(=O)(c1ccccc1)c1ccccc1,inactive,inactive,inactive,inactive,inactive,inactive,inactive,inactive,inactive,inactive,inactive,inactive,inactive,inactive,inactive,inactive,inactive,inactive,,inactive
C=CCOCC1CO1 (stereo unspecified),inactive,inactive,inactive,inactive,inactive,inactive,inactive,inactive,inactive,inactive,inactive,inactive,inactive,inactive,inactive,inactive,inactive,inactive,,inactive
ClCc1ccccc1CCl,inactive,61.1 µM (active),inactive,inactive,inactive,inactive,inactive,inactive,inactive,inactive,inactive,inactive,inactive,inactive,inactive,inactive,inactive,inactive,inactive,inactive
CCCCCCCCSC(=O)Oc1cc(Cl)nnc1-c1ccccc1,inactive,inactive,inactive,inactive,inactive,inactive,inactive,inactive,inactive,inactive,inactive,inactive,inactive,inactive,inactive,inactive,inactive,inactive,inactive,inactive
Nc1cnn(-c2ccccc2)c(=O)c1Cl,inactive,inactive,inactive,inactive,inactive,inactive,inactive,inactive,inactive,inactive,inactive,inactive,inactive,inactive,inactive,inactive,inactive,inactive,,inactive
CCCCCCC#N,inactive,inactive,inactive,inactive,inactive,inactive,inactive,inactive,inactive,inactive,inactive,inactive,inactive,inactive,inactive,inactive,inactive,inactive,inactive,
C1CCC2CCCCC2C1 (stereo unspecified),inactive,inactive,inactive,inactive,inactive,inactive,inactive,inactive,inactive,inactive,inactive,inactive,inactive,inactive,inactive,inactive,inactive,inactive,inactive,inactive
Cl/C=C/Cl,inactive,inactive,inactive,inactive,inactive,inactive,inactive,inactive,inactive,inactive,inactive,inactive,inactive,inactive,inactive,inactive,inactive,inactive,inactive,inactive
CCCCCCCCn1cc[n+](C)c1,inactive,inactive,inactive,inactive,inactive,inactive,inactive,inactive,inactive,inactive,inactive,inactive,inactive,9.41 µM (active) and 3.78 µM (active) and inactive,inactive,inactive,inactive,inactive,inactive,inactive

# Source: PubChem BioAssay (Tox21)
